# About 83,000 compounds went through this panel and 20% of them were active in at least one assay; those are over-represented in the sample as a whole.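 Compound tested at a single concentration for 48 hours in 96-well plates; a percent growth value below 10 was scored as active.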 A number with no mark means an inactive call. Calls of active or inactive are those of the source.
# Experiments:
# Test in all cases: NCI-60 one-dose screen, 48 h (100 = growth as untreated, 0 = no growth, -100 = all killed)
# Settings in all cases: 10 µM unless noted
# HCT-15 colon = test system: HCT-15 colon
# HT29 colon = test system: HT29 colon
# SNB-75 CNS = test system: SNB-75 CNS
# SNB-19 CNS = test system: SNB-19 CNS
# U251 CNS = test system: U251 CNS
# PC-3 prostate = test system: PC-3 prostate
# SK-MEL-5 melanoma = test system: SK-MEL-5 melanoma
# UACC-62 melanoma = test system: UACC-62 melanoma
# LOX IMVI melanoma = test system: LOX IMVI melanoma
# SK-MEL-28 melanoma = test system: SK-MEL-28 melanoma
# SK-MEL-2 melanoma = test system: SK-MEL-2 melanoma
# EKVX NSCLC = test system: EKVX NSCLC
# SN12C renal = test system: SN12C renal
# UO-31 renal = test system: UO-31 renal
# TK-10 renal = test system: TK-10 renal
# A498 renal = test system: A498 renal
# CCRF-CEM leukemia = test system: CCRF-CEM leukemia
# MOLT-4 leukemia = test system: MOLT-4 leukemia
Structure (SMILES),growth (HCT-15 colon),growth (HT29 colon),growth (SNB-75 CNS),growth (SNB-19 CNS),growth (U251 CNS),growth (PC-3 prostate),growth (SK-MEL-5 melanoma),growth (UACC-62 melanoma),growth (LOX IMVI melanoma),growth (SK-MEL-28 melanoma),growth (SK-MEL-2 melanoma),growth (EKVX NSCLC) [%],growth (SN12C renal),growth (UO-31 renal),growth (TK-10 renal) [%],growth (A498 renal),growth (CCRF-CEM leukemia),growth (MOLT-4 leukemia)
COc1ccc(-c2nnc(SCC(=O)Nc3ccc(C(=O)/C=C/c4ccccc4)cc3)o2)cc1OC,94.6%,93.4%,92.8%,92.2%,98%,100%,87.1%,92.4%,85.9%,106%,98%,100,103%,83.9%,96.1,95.7%,102%,89.1%
NC(=NCCCOc1ccc(F)cc1)Nc1ccc(Cl)c(Cl)c1,75.6%,31.7%,57.8%,77%,69.8%,63.9%,51.4%,78.6%,55.9%,94.3%,95.9%,74.9,66%,51.6%,69,60.9%,60.4%,36.1%
O=C(NNC(=O)c1ccc([N+](=O)[O-])cc1)c1ccc([N+](=O)[O-])cc1,97%,101%,84.5%,109%,104%,102%,99.8%,99.9%,97.2%,109%,107%,93.7,112%,95.4%,96.1,90.5%,91.6%,100%
COc1cc(NC(=O)C#Cc2ccccc2)c(OC)cc1Cl,20.6%,29.3%,65.8%,40.7%,39.5%,38.1%,30.1%,36.8%,17.2%,84.2%,60.4%,62.7,26.4%,40.4%,111,100%,11.1%,22.4%
CCc1cccc(C)c1NC(=O)c1sc2nc3c(cc2c1N)CCCCC3,27.5%,8.55% (active),6.57% (active),26.8%,24.1%,35.5%,14.2%,30.2%,45.1%,67.6%,38.9%,45.7,41.1%,51%,66.7,8.2% (active),16.6%,26.7%
CCCCCCCCN(CCCCCCCC)CC(O)c1cc(-c2ccccc2)nc2ccc(OC)cc12 (configuration not stated),10.7%,80.1%,96.4%,63.2%,15.7%,32.3%,46.5%,52.5%,21%,100%,78.1%,94.6,39.9%,42.4%,91.7,83.4%,4.59% (active),9.81% (active)
Cc1cc(SCc2ccc(Cl)cc2Cl)nc(SCc2ccc(Cl)cc2Cl)n1,93%,97.9%,96.1%,111%,105%,108%,96.1%,102%,99.5%,98.8%,103%,88.5,112%,97.5%,94.9,98.7%,108%,104%
C[C@]12CC[C@@H]3c4ccc(O)c(N)c4CC[C@H]3[C@@H]1CC[C@@H]2O,101%,103%,94.3%,109%,110%,97.6%,99.5%,97.1%,96.7%,118%,102%,78.5,105%,109%,135,96%,75.9%,80.8%
CNCCCOc1c(Br)cc(CCNC(=O)/C(Cc2cc(Br)c(OC)c(Br)c2)=N/O)cc1Br,-58.3% (active),-48.2% (active),8.28% (active),-23% (active),-84% (active),-40.4% (active),-90.2% (active),-47% (active),-80.1% (active),-64.2% (active),-54.7% (active),26.3,-74% (active),-44.9% (active),34.7,31.9%,-9.15% (active),-17.4% (active)

# Reference: PubChem BioAssay (NCI)
